Rows were chosen to be rich in hits. Some 3.5% of all compounds tested hit in one or more screens of this group.
FBW7 act: human FBW7 E3 ligase activation, primary screen; normalized activity (activation), % at 26.1 µM; AID 1259310; AlphaScreen FBW7–phospho-cyclin E peptide binding, activator screen; Q969H0; 0.13% of 650,000 active; in the data active means normalized activity above about 1.9%;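 further: purified mutant Fbw7 with reduced substrate affinity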
TEAD-YAP block: TEAD-YAP interaction inhibition | HEK-TIYL cells, TEAD-Gal4/YAP UAS-luciferase luminescence | inhibition, % at 9.12 µM | 1.4% of 640,000 active; in the data active means inhibition above about 32%;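 further: 0% = median of test compound wells and 100% = reference inhibitor wells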
GPR151 activ: human GPR151 activation; Q8TDV0; PathHunter beta-arrestin GPR151 cells, luminescence; activation, % at 11.2 µM; 1% of 650,000 active; in the data active means activation above about 4.9%;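 further: 0% = median of compound wells and 100% = cells with positive control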
Target sequence (Q8TDV0 whole entry, looked up): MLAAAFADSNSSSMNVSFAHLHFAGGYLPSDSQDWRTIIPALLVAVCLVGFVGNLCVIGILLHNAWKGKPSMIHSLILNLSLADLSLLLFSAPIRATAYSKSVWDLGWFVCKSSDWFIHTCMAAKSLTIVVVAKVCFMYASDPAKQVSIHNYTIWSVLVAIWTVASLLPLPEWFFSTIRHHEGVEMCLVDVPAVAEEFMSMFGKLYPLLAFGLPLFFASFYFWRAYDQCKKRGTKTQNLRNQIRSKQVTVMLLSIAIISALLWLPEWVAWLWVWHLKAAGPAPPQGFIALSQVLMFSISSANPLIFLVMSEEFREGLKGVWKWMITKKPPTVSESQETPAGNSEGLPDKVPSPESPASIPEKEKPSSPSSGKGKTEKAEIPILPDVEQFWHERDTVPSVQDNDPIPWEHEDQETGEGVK
MITF inh: human MITF inhibition, primary screen | O75030 | AlphaScreen MITF homodimerization, bead proximity signal | inhibition, % at 2.6 µM | 0.91% of 650,000 active; in the data active means inhibition above about 50%;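 further: 0% = vehicle wells with protein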
GPR151 confirm: human GPR151 activation, confirmation screen; AID 1508609; GPR151 PathHunter beta-arrestin cells, luminescence, 90 min; % of EA-reagent control over plate median; shares compounds with GPR151 activ; 6,700 tested, under 10 active; activation, % at 11.2 µM;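 active means mean percent activation across replicates above the confirmation screen cutoff of 4.91%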
GPR119 counter: counter-screen for GPR151 activators: effect on human GPR119; shares compounds with GPR151 activ; GPR119 PathHunter beta-arrestin cells, luminescence, 90 min; 0 = compound-well median, 100 = enzyme-acceptor control; activation, % at 11.2 µM; 0.3% of 6,700 active;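 active means mean percent activation in the counterscreen above 29.09%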;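 further: counterscreen on off-target GPR119 to flag nonselective hits from the GPR151 activator screen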
Active calls of the source: *; / = no result given; ! = not active in a repeat.

SMILES	FBW7 act	TEAD-YAP block	GPR151 activ	MITF inh	GPR151 confirm	GPR119 counter
COc1cc(OC)cc(C(=O)Nn2c(C3CCCCC3)nc3ccccc3c2=O)c1	0.5	-6.9	-1.8	-2.4	/	/
CCOC(=O)CCCN(Cc1ccc(F)cc1)S(=O)(=O)c1ccc(F)c(C)c1	0.1	4.9	3.2	13.5	/	/
Cc1noc(C)c1-c1nc(Nc2ccc(N3CCOCC3)cc2)c2ncn(CCN3CCCC3=O)c2n1	-0.1	-7.0	-2.1	-7.8	/	/
Cn1c(=O)n(C)c2cc(S(=O)(=O)Nc3cccc(C(F)(F)F)c3)ccc21	-0.2	0.7	5.1*	-11.6	-0.6	7.0
COC(=O)c1ccc(CN2CCC(C(=O)Nc3cccc(-c4ccco4)c3)CC2)cc1	0.0	-8.8	-0.1	6.5	/	/
COc1ccccc1C(=O)Nc1cccc(N2CCC(NCC3CCOCC3)CC2)c1	-0.2	6.0	-0.7	5.6	/	/
COc1ccccc1-n1c(-c2ccc(NS(C)(=O)=O)cc2)n[nH]c1=S	0.0	-8.9	6.5*	2.1	-0.9	-6.3
Oc1cccc(/C=N/NC(=S)N/N=C/c2cccc(O)c2O)c1O	-0.3	-1.4	0.0	36.9	/	/
O=C(CSc1ccc2nnc(-c3cccnc3)n2n1)N1CCCCC1CCn1ccnc1 (stereo not drawn)	0.7	-0.4	7.7*	30.8	0.7	2.2
Clc1ccc(SCCCCn2cncn2)cc1	-0.1	5.4	9.2*	-3.8	-0.2	4.7
CCC(=O)N1CCCc2ccc(NS(=O)(=O)c3ccc(Cl)cc3)cc21	0.0	28.6	1.6	6.8	/	/
O=C(NCc1ccccc1)C1(c2ccccc2)CCN(S(=O)(=O)c2ccccc2)CC1	0.1	4.7	5.6*	-8.3	-0.5	-12.3
Cc1nc2nc(SCC(=O)Nc3ccc(Br)cc3)nn2c(C)c1Cc1cccc(Cl)c1	0.6	-5.8	-0.3	-9.5	/	/
O=C(Nc1ccc(S(=O)(=O)Nc2ncccn2)cc1)c1ccc(=O)[nH]c1	0.4	2.2	0.7	13.4	/	/
Cn1nccc1Nc1cccc(C(=O)NCCOc2ccccc2)n1	-0.1	-32.8	10.9*	5.5	-0.7	-1.3
Nc1ccc(Oc2ccc(Cl)c3ccccc23)c(Cl)c1	0.1	2.4	10.7*	4.3	0.0	6.8
O=C1C2CC=CCC2C(=O)N1CC(=O)N1N=C(c2ccc(Cl)cc2)CC1c1ccco1 (stereo not drawn)	0.1	5.5	6.6*	9.7	1.5	-5.9
COc1cccc(-c2cnnc(N3CCN(Cc4csc(C)n4)CC3)n2)c1	0.0	-2.4	-0.6	3.3	/	/
COc1cccc(C=O)c1OS(=O)(=O)c1ccc(Cl)cc1	-0.1	10.9	0.7	-4.6	/	/
O=C(O)CSc1nnc(NC(=O)c2cccc(OC(F)(F)F)c2)s1	0.1	-4.0	-1.4	7.8	/	/
Cc1ccc(CCNS(=O)(=O)c2ccc3c(c2)OCCN3C)cc1	-0.1	6.8	5.4*	1.7	2.5	3.6
COc1ccccc1NC(=O)C1C2C=CC(C3CC23)C1C(=O)O (stereo not drawn)	-0.1	5.5	12.4*	14.7	-0.4	1.1
CNC(=O)C(=O)c1c(C)n(C)c2ccccc12	0.0	6.3	-0.2	-1.1	/	/
O=C(CN1C(=O)/C(=c2/sc3nc4ccccc4n3c2=O)c2ccccc21)Nc1ccc(F)cc1	-0.1	4.9	1.8	4.0	/	/
Cc1ccc(S(=O)(=O)c2nc(NCCN(C)C)sc2Cl)cc1	-0.3	2.3	5.2*	-0.1	0.7	3.4
SMILES	FBW7 act	TEAD-YAP block	GPR151 activ	MITF inh	GPR151 confirm	GPR119 counter
CC(C(=O)Nc1cccc(C(F)(F)F)c1)N(c1ccc(Cl)cc1)S(C)(=O)=O (stereo not drawn)	0.0	-3.5	6.8*	-12.1	0.5	-0.2
CCOc1ccc(-c2nc(-c3ccncc3)no2)cc1OCC	-0.1	-3.4	4.9*	9.2	-0.4	-0.2
O=C(/C=C/c1cc([N+](=O)[O-])ccc1O)Nc1cccc(Br)c1	0.1	-2.4	5.6*	-1.7	0.2	0.7
CC1=C(C(=O)O)N2C(=O)[C@@H](NC(=O)C(N)C3=CCC=CC3)[C@H]2SC1 (stereo partly drawn)	0.6	2.9	8.4*!	1.6	0.7	10.8
Cc1cc(C)c(S(=O)(=O)NCCc2ccc(S(N)(=O)=O)cc2)c(C)c1	0.1	11.8	7.1*	4.0	0.7	11.0
Cc1cc2cc(CNC(=O)/C=C\c3ccc4c(c3)OCO4)ccc2[nH]1	0.0	-1.8	-1.4	-17.4	/	/
CCOc1ccc(CN(CCc2ccc3c(c2)OCO3)Cc2cc(OC)c(OC)cc2OC)cc1	-0.2	-2.5	-0.1	45.1	/	/
COCCNCC(=O)Nc1nnc(C)s1	-0.3	1.5	-0.7	13.9	/	/
Cc1ccnc(NS(=O)(=O)c2ccc([N+](=O)[O-])cc2)n1	-0.1	-20.9	7.5*	-2.6	-0.5	-13.2
COc1ccc(-c2noc(N3CCC(C(=O)NC(C)CCc4ccccc4)CC3)n2)cc1 (stereo not drawn)	-0.1	-11.0	5.1*	-12.8	-0.7	-7.8
COc1ccc(Cn2ccn(Cc3ccc(F)cc3)c(=O)c2=O)cc1	0.6	4.0	12.5*	9.0	0.6	1.6
COc1cccc(OCCCOc2cccc3ccc(C)nc23)c1	0.0	9.3	5.4*	9.6	-0.5	-5.8
O=C(Nc1c(F)cccc1F)NC1(C(F)(F)F)Oc2ccccc2O1	-0.2	-20.0	2.1	6.4	/	/
C=CCOC(=O)N1CCC(C(=O)NC(c2ccccc2)c2ncccc2C)CC1 (stereo not drawn)	0.3	12.1	0.9	10.3	/	/
CCC(C)NC(=O)c1cn(-c2cccc(OC)c2)c(=O)c2ccccc12 (stereo not drawn)	0.0	-2.6	5.4*	3.2	0.2	2.3
CC1=C(C(=O)Nc2ccccc2C)C(c2cccc([N+](=O)[O-])c2)NC(=O)N1 (stereo not drawn)	0.0	-6.0	0.3	-3.3	/	/
Cc1c(NC(=O)CCl)c(=O)n(-c2ccccc2)n1C	-0.1	0.4	0.2	2.5	/	/
Cc1nnc2sc(-c3cccc(NC(=O)c4ccccc4Br)c3)nn12	0.0	13.1	-1.4	0.4	/	/
CCN(CP(=O)(O)CN1CCCCC1)C(C)=O	0.3	18.6	-0.6	12.8	/	/
CCOc1ccc(C(=O)C[N+]2=C(C)c3ccc(C)n3CC2)cc1	-0.1	29.8	1.0	4.0	/	/
Cc1sc2nc(C(C)C)n3c(=O)n(Cc4ccccn4)nc3c2c1C	-0.1	-2.5	12.6*	-3.0	-0.7	1.1
O=C(C(=O)N1CCN(c2cccc(Cl)c2)CC1)N1CCCCC1	0.1	2.9	5.3*	-13.5	-0.5	-0.1
NS(=O)(=O)c1ccc(CCn2c(SCC(=O)c3ccccc3)nc3ccccc3c2=O)cc1	0.1	-5.3	-1.1	-4.2	/	/

Screens (PubChem)
